Source: publication PMC8769072, “Proteome‐scale mapping of binding sites in the unstructured regions of the human proteome” (Molecular Systems Biology, 2022)

Tests used:
[1] = target: ZMYND11 480-602, Q15326
[2] = target: YES1 90-152, P07947
Sequence of YES1 90-152, P07947 (P07947 90-152): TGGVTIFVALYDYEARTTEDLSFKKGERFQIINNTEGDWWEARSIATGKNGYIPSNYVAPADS

Sequence of ZMYND11 480-602, Q15326 (Q15326 480-602): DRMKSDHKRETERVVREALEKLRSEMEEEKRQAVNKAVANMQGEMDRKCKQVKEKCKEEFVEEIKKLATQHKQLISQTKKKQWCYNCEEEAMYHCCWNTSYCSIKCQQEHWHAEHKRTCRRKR

Binder | selected by phage display [1] | selected by phage display [2]
QFHPTPPPLQHYTLED [CBFA2T2, O43439] | confidence 2 (active) | –
NQEQPTTLSMPLLMVS [ENO4, A6NNW6] | confidence 2 (active) | –
SAISEVTQPPSYEDAV [MYOCD, Q8IZQ8] | confidence 3 (active) | –
DMPELFPSKTAHVTDQ [ETAA1, Q9NY74] | confidence 2 (active) | –
EEETKEMPKLQAELAD [ZBTB38, Q8NAP3] | confidence 4 (active) | –
DSRDQMPVLEKAIDLP | confidence 2 (active) | –
PPMPQLTPQIPLTGFV [ABI1, Q8IZP0] | confidence 2 (active) | –
SELKTMPNLQPISALP | confidence 4 (active) | –
SLQNPPVLIAQPDHSY [SEC16A, O15027] | confidence 2 (active) | –
AVFPDDMPTLSALPWE [KMT2A, Q03164] | confidence 3 (active) | –
SMHRDGPPLLENAHSS [SOS1, Q07889] | confidence 2 (active) | –
QLLMPTLESETEAAVP [PPRC1, Q5VV67] | confidence 4 (active) | –
NESENSRSMPKLEIFE [ZNF165, P49910] | confidence 3 (active) | –
QQTPPKLTAYLPAMSE [PDPK1, O15530] | confidence 2 (active) | –
MPELERSQYPMEWGKT [SGMS1, Q86VZ5] | confidence 2 (active) | –
EPEYPREPPRLEPQPY [UBN2, Q6ZU65] | confidence 2 (active) | –
QGSGPGEVLPPLLQLE [AATK, Q6ZMQ8] | confidence 2 (active) | –
MVVSMPNLQDIAMPEL [DENND3, A2RUS2] | confidence 3 (active) | –
FERENEGMPSLIAESN [ARID4A, P29374] | confidence 2 (active) | –
EQALPPHLEPAWPQGL [HOMEZ, Q8IX15] | confidence 4 (active) | –

Binder | selected by phage display [1] | selected by phage display [2]
HSTGEQPPQLSLATRV [LPIN1, Q14693] | confidence 3 (active) | –
NLEVKSLRALPATPAL [PDE4DIP, Q5VU43] | – | confidence 2 (active)
SPPTLAPATASPPTTA [MLXIPL, Q9NP71] | confidence 2 (active) | –
IQSIPLPPTTHTRLPA [TSHZ1, Q6ZSZ6] | – | confidence 2 (active)
QMPRLVAEESNRGSTT [MORC4, Q8TE76] | confidence 3 (active) | –
MPQLDAAGDRLELRSE [C2orf81, A6NN90] | confidence 2 (active) | –
TPPVQGLEPPVLEAME [I3L1I5] | confidence 4 (active) | –
EVEASMPQLWAGDSEG [ZNF484, Q5JVG2] | confidence 2 (active) | –
VPVLEPQLPGSVFDPI [BRD4, O60885] | confidence 2 (active) | –
MPNLARMPSTTAISSN [SLAIN1, Q8ND83] | confidence 2 (active) | –
LISDLDEGPPVLTPVE [ZHX1, Q9UKY1] | confidence 4 (active) | –
EGIPVLEAQNGKLEVV [ATAD2B, Q9ULI0] | confidence 2 (active) | –
ELEMPVLKSSLALGLE [PPP1R35, Q8TAP8] | confidence 4 (active) | –
GMPALESVTIGDDIWD [TDRD5, Q8NAT2] | confidence 2 (active) | –
ENPPSYYSIFNYGRTP [TMEM171, Q8WVE6] | confidence 3 (active) | –
MPVLESSSWPASKGLG [NSD1, Q96L73] | confidence 3 (active) | –
DSINPPALVHVHMQGQ [ZSCAN4, Q8NAM6] | confidence 3 (active) | –
GMLEMPDLRDGSNVIV [DSG1, Q02413] | confidence 3 (active) | –
VDFDPSTPPKLMPFSN [LZTS1, Q9Y250] | confidence 2 (active) | –
